Bioassay records (PubChem)
Shiga inhibitor – inhibitors of Shiga toxin in Vero cells; Vero cells, Shiga toxin protein synthesis inhibition reporter; inhibition, % at 38.7 µM; 290,000 tested, 9.2% active; in the data active = inhibition mostly above about 28%, no sharp cut-off; inactive = mostly below about 43%; also: 0% is about no effect
Cycloheximide cs – counter-screen for Shiga toxin inhibitors: cycloheximide protein synthesis inhibition | cell reporter, cycloheximide protein synthesis inhibition counterscreen | max response, % | 300,000 tested, 12% active | AID 2314; in the data active = max response mostly above about 13%, no sharp cut-off; inactive = mostly below about 14%; also: read at 38.3 µM for the half of the compounds with a filed dose; 0% is about no effect
HCMV inh – inhibitors of human cytomegalovirus. HFF cells, HCMV-luciferase reporter, 72 h; active compounds read low. AID 1259415. 410,000 tested, 4.5% active. activity change, negative = inhibition, % at 57.5 µM; in the data active = activity change below about -60%; inconclusive = no clear call, values can overlap the other calls; inactive = above about -39%; also: % is scaled to controls: 0 for no effect and ±100 for the full control effect
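Two-dose cell screen: HFF monolayers treated with compounds and infected with luciferase-expressing HCMV at 1 PFU/cell, 72 h at 37C, then lysed for luciferase measurement.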
Pf growth 96h – P. falciparum growth inhibition at 96 hour, primary screen for plastid delayed-death inhibitors. Potency, µM (titrated, usually from 28.7 µM), inactives show at the top dose activity change, negative = inhibition, actives largely listed as inhibitors. 320,000 tested, 6.9% active. P. falciparum luciferase reporter growth, 96 h; also: potency is read from the fitted curve at half-maximal effect; % is scaled to controls: 0 for no effect and ±100 for the full control effect
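96 h incubation, 37 C, 5% CO2, of luciferase-reporter P. falciparum-infected RBCs (2% hematocrit, 0.05% parasitemia final) with test compounds; endpoint luminescence.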
Pf growth 48h – P. falciparum growth inhibition at 48 hours (one generation); P. falciparum luciferase growth in erythrocytes, 48 h; Potency, µM (top dose mostly 28.7 µM), inactives show top-dose activity change, negative = inhibition, most hits filed as inhibitors; 310,000 tested, 5.9% active; AID 504832; also: potency is read from the fitted curve at half-maximal effect; % is scaled to controls: 0 for no effect and ±100 for the full control effect
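Erythrocytes infected with P. falciparum carrying an integrated firefly luciferase reporter (2% hematocrit, 0.1% parasitemia final) were exposed to compounds in RPMI 1640 with 0.5% Albumax at 37 C, 5% CO2. Growth inhibition was scored as reduced luminescence.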
HCV inhibitor – HCV inhibition; Huh7.5.1 HCVcc-Cre infection, luciferase reporter, 44 h; Potency, µM (highest dose often 41.8 µM), without a hit: at the top dose activity change, negative = inhibition, usual class: inhibitors; 340,000 tested, 3.4% active; also: potency is read from the fitted curve at half-maximal effect; % is scaled to controls: 0 for no effect and ±100 for the full control effect
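Compounds are dispensed onto cells plated 4 h earlier at 1,000 per well, with HCVcc-Cre virus (about 0.5 moi) added next. Following 44 h of culture, luminescent signal is measured for 15 sec after 15 min with substrate at room temperature.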
Starred values were filed as active, the others as inactive; i = inactive; u = inconclusive; x = not tested or not shown; ! = a repeat was not active; [ ] = another dose, or the depositor's remark. Hits are enriched below; roughly 21% of the tested compounds scored in any of these assays. Unless noted, calls follow the shape of the dose curve; as a rule, active = well fitted inhibition curve with a large enough effect; inconclusive = small, poorly fitted or top-dose-only effect, or another doubt; inactive = no such curve, though single readings can be large or run the other way.

SMILES	Shiga inhibitor	Cycloheximide cs	HCMV inh	Pf growth 96h	Pf growth 48h	HCV inhibitor
Cc1ccc(S(=O)(=O)N2CCCc3cc(NC(=O)c4c(F)cccc4F)ccc32)cc1	13	0	-69*!	14%	-13%	10µM*
COc1cccc(CNC(=O)C2CCN(S(=O)(=O)c3cccc4nonc34)CC2)c1	7	4	-12	-21%	-4%	-22%
O=C(COc1ccc(F)cc1Br)NCc1nnc2ccccn12	x	x	-28	x	x	42%
Cc1cc(C)c(C)c(S(=O)(=O)NCCN2CCOCC2)c1C	-9	-1	39	9%	-3%	21%
CCOc1ccc(C(OC(=O)c2ccco2)C(=O)NCc2ccc(C)cc2)cc1 (stereo unspecified)	8	-3	-74*	u	42%	-3%
CC1(C)CC(=O)c2c(Cc3ccccc3)noc2C1	32	13	u	21%	5%	33%
C[C@@H]1CN([C@@H](C)CO)C(=O)c2cc(NC(=O)C3CCCCC3)ccc2O[C@@H](C)CCCCO[C@@H]1CN(C)Cc1ccncc1	x	x	-10	x	x	x
CCn1cc(S(=O)(=O)c2cc(C)cc(C)c2)c(=O)c2cc(F)c(N3CCC(C)CC3)cc21	x	x	5	x	x	x
O=C1CC(=Nc2ccccc2)NN1c1ccccc1	-2	14*	12	13µM*	u	-29%
CCOC(=O)c1c(C)[nH]c(C(=O)COC(=O)C2(C)CC2(Cl)Cl)c1C (stereo unspecified)	49	53*	u	12%	x	-19%
Cc1ccc(NC(=O)COC(=O)Cc2ccsc2)c(C)c1	-5	1	-23	20%	27%	8%
N#CCCn1cc(C(=O)CN2C(=O)NC3(CCCCCC3)C2=O)c2ccccc21	x	x	-2	u	u	38%
COC(=O)c1cccc(NC(=O)c2ccc3c(c2)C(=O)N(Cc2cccnc2)C3=O)c1C	-13	-2	-7	-17%	18%	7%
NC(=O)C1(NC(=O)[C@@H]2CC3(CC(c4cccc(NC(=O)[C@@H]5CCC(=O)N5)c4)=NO3)CN2C(=O)c2ccccc2)CC1 (stereo partly specified)	-4	-3	-17	33%	3%	12%
CCOc1ccc(NC(=O)[C@@H](NC(=O)OCc2ccccc2)[C@@H](C)CC)cc1	-8	-1	u	17%	0%	4%
CCOc1cc(-c2cc(-c3ccc(C)cc3)nc(N)c2C#N)ccc1O	-5	7	13	x	u	25µM*
COc1ccc(/C=N/NC(=O)c2nonc2N)cc1OC	80*	34*	6	23%	17%	21%
Cc1ccc(CNC(=O)c2ccc(N3CCC4(CC3)CC(c3ccccc3)=NO4)c(NC(=O)c3ccc(Br)cc3)c2)cc1	18	4	32	u	u	-11%
CCc1nc(SCCO)c2oc3ccccc3c2n1	16	2	36	80%	u	10µM*
COC(=O)C1=C(C)N(CCc2cc(OC)c(OC)c(OC)c2)C(=O)N[C@H]1c1ccc(Br)cc1	-8	-4	x	10µM*	13µM*	0%[8.37 µM]
C=CCn1c(C(c2ccccc2)c2ccccc2)n[nH]c1=S	-4	5	22	3.7µM*	-20%	13%
O=C(CCc1nnc2n(Cc3ccc(Cl)cc3)c(=O)c3ccccc3n12)NCCCN1CCOCC1	-6	-6	15	u	u	-19%
COc1ccc(C(=O)N2CCOCC2)cc1Br	12	7	-15	x	8%	6%
Cc1ccc(NC(=O)COc2nsnc2N2CCOCC2)cc1Cl	22	-2	80	22%	14%	u
Cc1ccc(C(=O)NCCSc2ccc(Cl)cc2)cc1[N+](=O)[O-]	4	6	-3	4.1µM*	13µM*	-16%
SMILES	Shiga inhibitor	Cycloheximide cs	HCMV inh	Pf growth 96h	Pf growth 48h	HCV inhibitor
O=C1CN(C(=O)Cc2ccc(F)cc2)C(c2ccccc2)c2cc(Br)ccc2N1 (stereo unspecified)	x	x	15	x	x	x
COc1ccc(C(=O)CCC(=O)N2CCN(c3ccccc3)CC2)cc1	0	-1	-33	23%	-8%	-25%
Oc1ccccc1C1C=C(c2ccc3c(c2)OCO3)NC(c2cccc(Br)c2)N1 (stereo unspecified)	93*	28*	x	x	x	x
Cc1ccc(CNc2ccc(CNc3ncn[nH]3)cc2)cc1	36	15*	4	-16%	x	u
O=C(/C=C/c1ccc2c(c1)OCO2)Nc1cccnc1	91*	36*	82	-19%	440%	3%
NC(=O)[C@@H]1CC2(CC(c3cccc(NC(=O)COc4ccc(Cl)cc4)c3)=NO2)CN1C(=O)c1ccccc1 (stereo partly specified)	-8	-5	17	13µM*	10µM*	u
Cc1nc(-c2ccccc2)sc1C(=O)NN	-10	-8	7	34%	118%	2%
Cc1ccccc1NCc1ccc(O)c2ncccc12	-3	-2	-97*	-13%	u	u
Cc1ccc2oc(C(=O)N3CCC(O)(c4cccc(C(F)(F)F)c4)CC3)c(C)c2c1	63*	43*	8	-24%	45%	u
O=C(Nc1ccc(F)cc1)Nc1ccccc1F	109*	65*	u	1%	120%	-18%
CC(=O)N[C@@H](CC(C)C)C(=O)N[C@@H](CCCNC(=N)N)C(=O)N[C@@H](Cc1cnc[nH]1)C(=O)N[C@@H](Cc1ccc(O)cc1)C(=O)N[C@@H](CC(C)C)C(=O)N[C@@H](CC(N)=O)C(=O)N[C@@H](CC(C)C)C(=O)N[C@@H](CC(C)C)C(=O)N[C@H](C(=O)N[C@@H](CCCNC(=N)N)C(=O)N[C@@H](CCC(N)=O)C(=O)N[C@@H](CCCNC(=N)N)C(=O)N[C@@H](Cc1ccc(O)cc1)C(N)=O)[C@@H](C)O	10	-3	x	x	x	x
O=C(Cc1ccccc1F)Nc1ccc2c(c1)CCC2	73*	28	-15	200%	110%	-3%
CCOC(=O)N1CCN(C(=O)c2cc(-c3ccncc3)nc3ccccc23)CC1	x	x	-22	17%	11%	14%
COc1ccc(-c2nn(-c3ccccc3)cc2C(=O)NC(=S)N2CCOCC2)cc1OC	x	x	-96*	-11%	95%	-2%
Cc1cc(NC(=O)c2cc(Cl)ccc2Cl)no1	-19	-1	-11	u	5%	u
CCN(C(=O)CC(C)C)c1nnc(Cn2nnc3ccccc32)s1	21	5	-36	34%	-17%	13µM*
COc1cccc(CNC(=O)CCNC(=O)c2ccccc2OC)c1	-4	1	-6	2%	-2%	4%
CCc1ccccc1OCC(=O)Nc1ccc(N2CCCC2)cc1C	x	x	x	2.6µM*	5.2µM*	u
